Among the data in PubChem BioAssay are composite z-score and z-score values, retold here.

For assay [1], the system named is Human papillomavirus type 1a protein E7 (residues 44-93). Nature of the assay: HPV1a E7 fragment binders on microarrays, primary screen, biochemical, small-molecule microarray, residues 44-93, 635 nm fluorescence (AID 1108).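 Note: E7 fragment applied at 1 µg/mL in TBST for 1 h at 4 C; score combines spot fluorescence with its signal to noise ratio.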 The following applies: small-molecule microarray binding, fluorescence 635 nm; higher = more signal.
The nature of assay [2]: modulators of HCV replicon luciferase signal, primary screen, HCV replication inhibitor project, Huh7 cells, luciferase reporter (AID 1109).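 Note: huh7 hepatoma cells harbouring a luciferase neomycin HCV replicon reporter; luciferase luminescence as measure of HCV replicon replication; test concentration not given here.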 The following applies: 48 h, higher = more signal. For orientation: Replicon systems follow genome replication, usually without infectious particles.
For assay [3], the target named is Left-right determination factor 2 (Homo sapiens) (UniProt O00292). Nature of the assay: LEFTY2 binders on small-molecule microarrays, primary screen, biochemical, small-molecule microarray, 635 nm fluorescence scan (AID 1110). As to conditions: LEFTY2 binding, higher = more signal.
Chain of Left-right determination factor 2 (Homo sapiens) (O00292 whole entry, looked up): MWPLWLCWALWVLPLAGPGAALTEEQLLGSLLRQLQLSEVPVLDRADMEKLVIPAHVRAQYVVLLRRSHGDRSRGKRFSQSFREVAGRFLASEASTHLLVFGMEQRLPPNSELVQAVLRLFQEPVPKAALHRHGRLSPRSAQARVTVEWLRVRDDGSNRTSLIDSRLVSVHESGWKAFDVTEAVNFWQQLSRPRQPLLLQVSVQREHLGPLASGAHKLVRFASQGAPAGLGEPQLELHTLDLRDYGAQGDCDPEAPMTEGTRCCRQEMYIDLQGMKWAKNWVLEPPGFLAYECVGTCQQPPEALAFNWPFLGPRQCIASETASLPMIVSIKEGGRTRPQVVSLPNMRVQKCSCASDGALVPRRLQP
In assay [4] the target is Calmodulin-1 (Homo sapiens) (UniProt P0DP23). Nature of the assay: CALM1 binders on microarrays, EGTA buffer, profiling panel, biochemical, small-molecule microarray, Cy5-labelled CALM1 (AID 1111).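 Note: labelled calmodulin applied in Tris saline Tween buffer holding calcium plus EGTA and DTT.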 As to conditions: Cy5-CALM1 binding fluorescence, higher = more signal.
For assay [5] the target is unchanged. The experiment in a line: calcium-bound CALM1 binders on microarrays, profiling panel, artefact control for SMM control-protein annotation, biochemical, small-molecule microarray, Cy5-labelled CALM1, plus calcium (AID 1112).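 Note: score merges spot fluorescence with signal to noise from triplicate slides.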 As to conditions: Cy5-CALM1 binding fluorescence, higher = more signal.
Assay [6] in a line: small-molecule microarray binders of probe aWnt5a, primary screen, biochemical, biotinylated probe, 635/667 nm fluorescence (AID 1113).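 Note: score merges 667 nm fluorescence intensity with signal-to-noise per printed feature.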 The following applies: higher = more signal.
Assay [7] is described as follows: small-molecule microarray binders of probe aShh, primary screen, biochemical, biotinylated probe, 635/667 nm fluorescence (AID 1114).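 Note: probe is biotin-labelled aShh protein from a stem cell growth factor screen; measures binding of labelled protein to compounds printed on the slide; score merges feature fluorescence at 667 nm with signal-to-noise.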 The following applies: higher = more signal.
Assay [8] in a line: small-molecule microarray binders of probe aNog, primary screen, biochemical, biotinylated probe, 635/667 nm fluorescence (AID 1115).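 Note: probe is biotinylated aNog protein used at 0.15 µg/mL for 1 h at 4 C; z-score combines 667 nm fluorescence of each spot with its signal to noise.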 As to conditions: higher = more signal.
Assay [9] has as its target Torsin-1A-interacting protein 1 (Homo sapiens) (UniProt Q5JTV8). The experiment in a line: LAP1 binders from COS7 cell lysate, primary screen, small-molecule microarray, 635/667 nm fluorescence (AID 1116). The following applies: COS7-hLAP1 lysate binding, 635 nm fluorescence, higher = more signal.
In assay [10] the target is Alpha-bungarotoxin (Bungarus multicinctus) (UniProt P60615). The experiment in a line: alpha-bungarotoxin binders on microarray, profiling panel, artefact control for SMM control protein annotation, biochemical, small-molecule microarray, Alexa647 label, 635/667 nm fluorescence (AID 1117). As to conditions: alpha-BTX-A647 binding fluorescence, higher = more signal.
Chain of Alpha-bungarotoxin (Bungarus multicinctus) (P60615 whole entry, looked up): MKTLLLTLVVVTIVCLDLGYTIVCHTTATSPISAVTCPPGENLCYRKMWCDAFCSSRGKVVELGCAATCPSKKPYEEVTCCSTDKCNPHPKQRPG

Chain of Torsin-1A-interacting protein 1 (Homo sapiens) (Q5JTV8 whole entry, looked up): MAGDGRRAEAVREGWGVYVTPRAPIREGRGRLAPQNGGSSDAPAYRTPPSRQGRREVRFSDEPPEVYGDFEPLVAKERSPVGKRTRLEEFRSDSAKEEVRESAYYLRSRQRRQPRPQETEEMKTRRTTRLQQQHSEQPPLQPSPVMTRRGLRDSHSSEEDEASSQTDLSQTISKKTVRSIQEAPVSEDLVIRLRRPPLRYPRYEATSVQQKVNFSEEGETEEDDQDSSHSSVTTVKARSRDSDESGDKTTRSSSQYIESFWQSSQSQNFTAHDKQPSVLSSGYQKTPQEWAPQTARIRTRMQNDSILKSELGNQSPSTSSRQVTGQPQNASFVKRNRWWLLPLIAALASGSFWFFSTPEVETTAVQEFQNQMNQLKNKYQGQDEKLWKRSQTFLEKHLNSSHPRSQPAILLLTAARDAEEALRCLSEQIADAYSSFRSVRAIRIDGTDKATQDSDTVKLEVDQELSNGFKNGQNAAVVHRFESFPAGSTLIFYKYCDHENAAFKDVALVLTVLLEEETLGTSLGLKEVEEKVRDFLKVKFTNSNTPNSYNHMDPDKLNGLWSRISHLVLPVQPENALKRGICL

As for `CN(C)c1ccc(C(O)C2C=CC3C(=O)NC(=O)C3N2Nc2ccccn2)cc1` (stereo not given), the composite z-score in assay [1] is 1.34; in assay [3] it was 0.883; in [4] it was -0.365; in assay [5] it was -0.733; in assay [6], -0.13; in [7], -0.154. The composite z-score was 0.213 in assay [8], -0.269 in assay [9] and 0.162 in assay [10]. The molecule also gave a z-score in [2] of -0.125.

On to `CCOC(=O)C[C@H]1[C@H](OC(=O)c2ccccc2-c2ccccc2)[C@@H](NC(=O)c2ccc3ccccc3n2)c2cc(OCCCO)ccc2N1C(=O)Cc1ccc(OC)cc1`, for which the composite z-score in [1] is 0.345; in assay [3], 0.414; in [4] it was -0.216; in [5], -0.224; in assay [6], -0.124; in assay [7], -0.182. Besides, the composite z-score is -0.147 in assay [8], 0.781 in assay [9] and 0.365 in assay [10]. The z-score in [2] was -2.09.

Consider `CC(C)[Si]1(C(C)C)OCc2cc(C3CC3)nc(-c3ccc(Oc4ccccc4)cc3)c21`, for which the composite z-score was -1.16 in assay [1]; -0.168 in assay [3]; -0.289 in assay [4]; 0.631 in [5]; -0.18 in assay [6]; -0.117 in assay [7]. Also, the composite z-score in assay [8] was -0.0208; in assay [9], -0.414; in [10], -0.336. Moreover, the z-score in assay [2] is -2.24.

Take `CCCC=C(CCC)[C@@H](NC(=O)C(C)(C)C)c1ccc(C(=O)OC)cc1`: the composite z-score is 1.32 in assay [1]; -0.494 in assay [3]; 1.72 in assay [4]; 1.43 in assay [5]; 0.191 in [6]; 0.572 in [7]. Besides, the figures for the composite z-score in [8], in [9] and in assay [10] were 1.98, 0.321 and 1.5, respectively. Also, the z-score in assay [2] was -1.01.

For the molecule `O[C@@H](Cc1ccccc1)[C@@H](/C=C/C1CC1)N(CC#Cc1ccccc1)Cc1ccccc1Br`, the composite z-score is -0.0988 in [1]; -0.804 in assay [3]; -0.582 in [4]; 0.282 in [5]; -0.203 in assay [6]; -0.0769 in assay [7]. Further, the figures for the composite z-score in [8], in assay [9] and in [10] were -0.224, -0.183 and -0.288, respectively. For the same molecule, the z-score in [2] is -2.71.

Regarding `COc1ccc([Si](C)(C)[C@@H]2[C@@H](CCO)O[C@]3(C(=O)N(Cc4ccccc4)c4ccc(NC(=O)[C@H](C)O)cc43)[C@H]2C)cc1`, the composite z-score in [1] is 1.35; in assay [3], 0.387; in assay [4], 1.46; in [5], -0.153; in assay [6] it was 0.0559; in assay [7], -0.0738. In addition, the composite z-score in assay [8] was -0.0428; in assay [9] it was 1.5; in assay [10] it was 0.484. In [2], this molecule came in with a z-score of -5.08.

In the case of `C=CC[C@]1(C(=O)N2CCCCC2)N=C(c2ccc(OCCCO)cc2)O[C@H]1c1ccccc1CN=[N+]=[N-]`, the composite z-score is 1.42 in [1]; 0.264 in [3]; 1.7 in assay [4]; 0.204 in assay [5]; 0.0246 in [6]; -0.138 in assay [7]. The composite z-score was -0.769 in assay [8], 0.447 in [9] and 0.875 in [10]. Moreover, the z-score in assay [2] was -2.64.

As for `CO[C@H]1O[C@H](CO)[C@@H](OC(=O)Nc2ccc(Br)cc2)[C@@H]2OC(=O)[C@@H](Cc3ccccc3)C/C=C/C[C@H](Cc3ccccc3)C(=O)O[C@@H]12`, the composite z-score in [1] is 0.816; in assay [3], 0.142; in assay [4], 0.534; in assay [5], 0.149; in [6] it was 0.218; in assay [7] it was 0.0483. Further, the composite z-score in [8] amounted to 1.04; in [9] it was 0.325; in assay [10], 0.804. Besides, the z-score in [2] was -3.75.

In the case of `CC(C)[Si]1(C(C)C)OCc2cc(-c3ccc(-c4ccc(Cl)c(Cl)c4)o3)nc(-c3ccccc3)c21`, the composite z-score is -0.922 in assay [1]; -1.59 in [3]; -0.856 in [4]; -0.341 in [5]; -0.16 in [6]; 0.0121 in assay [7]. For the same molecule, the composite z-score is -0.418 in [8], -1.16 in [9] and -0.597 in [10]. The molecule further registered a z-score in [2] of -1.16.

Turning to `COc1cc2c(cc1O)C=[N+](Cc1sc3ccccc3c1Cl)CC2`, the composite z-score in assay [1] is -0.429; in assay [3], 0.324; in [4], -0.0659; in assay [5], 0.0401; in [6], -0.0403; in [7], -0.0626. The composite z-score in assay [8] was determined as 0.162; in assay [9] it was 0.25; in [10] it was 0.252. In assay [2], this molecule returned a z-score of -1.57.

For `COc1cc(OC)c(C(O)C2C=CC3C(=O)N(Cc4ccccc4)C(=O)C3N2n2cnnc2)cc1Br` (stereo not given), the composite z-score in assay [1] was 1.36; in [3], -0.6; in [4], 0.181; in assay [5], 0.595; in assay [6], 0.0173; in [7], -0.131. For the same molecule, the composite z-score in assay [8] is 0.665; in assay [9], 0.781; in [10], 0.871. For the same molecule, the z-score in assay [2] was -1.61.

Take `COC(=O)[C@]1(CCS(=O)(=O)c2ccccc2)N=C(c2ccc(OCCCO)cc2)O[C@@H]1c1ccccc1N=[N+]=[N-]`: the composite z-score was -0.0608 in assay [1]; 0.744 in assay [3]; 1.73 in assay [4]; 0.785 in [5]; 0.0655 in assay [6]; 0.232 in assay [7]. Also, the composite z-score came to 0.897 in assay [8], 0.815 in [9] and 2.06 in assay [10]. In addition, in assay [2], the z-score was -2.55.

On to `[N-]=[N+]=Nc1ccccc1C[C@]1(C(=O)NCCN2CCOCC2)COC(c2ccc(OCCCO)cc2)=N1`, for which the composite z-score in [1] was 1.4; in [3], 0.795; in assay [4] it was 0.76; in assay [5], -0.553; in assay [6] it was -0.349; in assay [7] it was -0.221. For the same molecule, the composite z-score in assay [8] came to 0.624; in assay [9], 0.101; in [10], 0.536. This molecule returned a z-score in assay [2] of -1.92.
